# PubChem BioAssay AID463173 (ICCB-Longwood Screening Facility, Harvard Medical School, 2010)
# In all, about 52,000 compounds went through this assay and about 4,300 (8.3%) were called active. Cut-off read from the data, not from the text of the source: active = survival mostly below about 52% (no sharp cut-off); inactive = mostly above about 56%. The sample as a whole holds a higher share of actives than the screen did.
# Test system: DeltatarO mutant
# Experiment: growth inhibition of S. aureus wild type versus tarO mutant, primary screen, teichoic acid synthesis inhibitors, RN4220, OD600 (AID 463173)
# Conditions: OD600, 18 h, stronger effect = lower value, screened at 18.75 µg/mL (by protocol)
row,Structure (SMILES),survival
1,Cc1ccc(-c2noc(CN(C(=O)COc3cc(C)cc(C)c3C)C(C)C)n2)cc1,-3% (active)
2,O=C(c1nc(-c2ccc(Cl)cc2)n2c1CCCCC2)N1CCN(c2ccccc2)CC1,88% (inactive)
3,CC(=O)c1ccc(C(=O)N(Cc2cccnc2)c2nc3c(C)c(C)ccc3s2)cc1,-1% (active)
4,CC1CCc2c(sc(NC(=O)C3c4ccccc4Oc4ccccc43)c2C(=O)OC(C)C)C1 (stereo unspecified),47% (active)
5,O=c1cc(Nc2cccc(Br)c2)[nH]c(=O)[nH]1,68% (inactive)
6,COc1ccc(C)cc1NC(=O)c1ccc2c(SCC(=O)O)c3c(nc2c1)CCCC3,77% (inactive)
7,CCOc1ccccc1NC(=O)N(Cc1ccc(C)o1)C1CCN(C(C)=O)CC1,101% (inactive)
8,CCCNC(=O)c1c(NC(=O)c2ccc(C)cc2)sc2c1CCCCC2,65% (inactive)
9,Cc1ccc(CCNC(=O)CCc2cn(Cc3ccccc3C)c3ccccc23)cc1,68% (inactive)
10,Cc1ccc(NC(=O)CCCn2c(=O)c3cccn3c3ccccc32)c(Cl)c1,51% (inactive)
11,COc1ccc(N2CCN(S(=O)(=O)c3ccc(CC(C)C)cc3)CC2)cc1,56% (active)
12,CCc1ccccc1NC(=O)Cn1cc(C(=O)c2ccncc2)c(=O)c2cc(C)ccc21,83% (inactive)
13,COc1cccc(C(=O)NCC(c2ccc(N(C)C)cc2)N2CCc3ccccc32)c1OC (stereo unspecified),93% (inactive)
14,CCCc1nc2sc3c(N4CCCCC4)ncnc3c2c2c1CCCC2,12% (active)
15,COC(=O)c1ccc(NC(=O)CC2C(=O)N(c3cccc(OC)c3)C(=O)N2C(C)C)cc1 (stereo unspecified),88% (inactive)
16,Cc1nc(N=C(N)N)nc2cc3c(cc12)OCO3,91% (inactive)
17,COc1ccc(CCNS(=O)(=O)c2c(C)nc3sccn3c2=O)cc1OC,64% (inactive)
18,Cc1ccc(N(CCO)S(=O)(=O)c2ccc(NC3=NS(=O)(=O)c4ccccc43)cc2)cc1,96% (inactive)
19,COc1ccc(NC(=O)CSc2nc(-c3cccs3)cc(C(F)(F)F)n2)c(OC)c1,57% (inactive)
20,CCOC(=O)c1ccccc1NC(=O)c1sc2nc3n(c(=O)c2c1C)CCCC3,103% (inactive)
21,COc1cc(C(=O)Nc2ccc3oc(-c4ccccc4)nc3c2)cc(OC)c1OC,51% (inactive)
22,COc1ccc(Cl)cc1NC(=O)c1c(NCc2ccc(C)o2)sc2c1CCC(C)C2 (stereo unspecified),81% (inactive)
23,COc1ccc(/C=C/C(=O)Nc2nc3n(n2)C(c2ccccc2)C=C(c2ccccc2)N3)cc1 (stereo unspecified),70% (inactive)
24,Cc1ccccc1NC(=O)Nc1csc2c1CCCC2,29% (active)
25,Cc1cccc(NC(c2cccc(Cl)c2)c2ccc3cccnc3c2O)n1 (stereo unspecified),2% (active)
26,CCc1ccc2nc(N3CCCCC3)c(C#N)cc2c1,88% (inactive)

row,Structure (SMILES),survival
1,COc1ccc(NC(=O)Cn2c(=O)oc3cc(S(=O)(=O)NC4CCCC4)ccc32)cc1OC,93% (inactive)
2,CCc1ccccc1N(C)C(=O)c1cc2c(s1)-c1c(C)cccc1OC2,60% (inactive)
3,Cc1cc(Nc2ccccc2C)nc(-n2nc(C)cc2C)n1,83% (inactive)
4,CC1CCN(C(=O)CSc2nnc(-c3ccccc3Cl)o2)CC1,104% (inactive)
5,COc1cccc(CNC(=O)c2oc3c(c2C)-c2nn(Cc4cccc(Cl)c4)cc2CC3)c1,76% (inactive)
6,CCC(C)Nc1nc2c(c(=O)[nH]c(=O)n2C)n1Cc1ccc(F)cc1 (stereo unspecified),73% (inactive)
7,Cc1cc(C)nc(SC2=CS(=O)(=O)c3ccccc32)n1,88% (inactive)
8,COc1ccc(-c2nc3ccccc3o2)cc1NC(=O)c1ccc(-c2ccc(Br)cc2)o1,43% (active)
9,CN(C)CCCC1(O)c2ccccc2CCc2ccccc21,85% (inactive)
10,COc1ccc2c(c1)Cc1sc(NC(=O)c3ccccc3Br)nc1-2,63% (inactive)
11,CCC1CN(C(=O)NCc2ccc(F)cc2)c2ccccc2O1 (stereo unspecified),67% (inactive)
12,Cc1nn(Cc2noc(C(=O)NCc3cccc(F)c3)n2)c(C)c1Br,71% (inactive)
13,Cc1cc(C)c(Cn2c3ccccc3c3cnn(CC(=O)NCCc4ccccc4)c(=O)c32)c(C)c1,133% (inactive)
14,COc1ccc(NC(=O)CSc2ccc3nc(-c4ccccc4)cn3n2)cc1OC,113% (inactive)
15,CC(C)N(C)NC(=S)Nc1ccccc1,77% (inactive)
16,O=S1(=O)c2ccccc2N(Cc2cccc(Cl)c2)c2ccccc21,0% (active)
17,COc1ccc(Cc2nc3ccccc3n2Cc2ccccc2F)cc1,18% (active)
18,COc1ccc(NC(=O)Cn2c(=O)n(-c3ccc(C)c(C)c3)c(=O)c3c4c(sc32)CCCCC4)cc1Cl,76% (inactive)
19,CCOc1ccc(S(=O)(=O)N2CCN(c3cc(Cl)ccc3Cl)CC2)c2ccccc12,64% (inactive)
20,CC(C(=O)Nc1ccc(OC(F)(F)F)cc1)N1Cc2ccccc2C1=O (stereo unspecified),20% (active)
21,O=C(/C=C/c1ccco1)OCCN1CCOCC1,69% (inactive)
22,COc1ccccc1N(CC(=O)NCCSCc1ccccc1)S(C)(=O)=O,70% (inactive)
23,CCN(CC)c1ccc(CNCCCSc2nnnn2C)cc1,88% (inactive)
24,COc1ccc(CNC(=O)CCc2c(C)nc3cc(-c4ccc(OC)cc4OC)nn3c2C)cc1,121% (inactive)
25,Cc1cc(-c2ccccc2)n2ncc(C#N)c2n1,96% (inactive)
